Assay results taken from the supplement of paper PMC11006884.
Targets with a hit are over-represented here; the source holds about 6,500 in all. About 2% of all pairs of compound and target were hits. A number with no mark means an inactive call.

Compound: COC(=O)C#Cc1ccccc1 [methyl 3-phenylpropiolate]
Assay: log2 ratio of iodoacetamide-alkyne labeling of the cysteine site, DMSO over compound (competition); higher = stronger covalent engagement of the cysteine by the compound, active = 1 or more
Conditions: 500 µM; treatment time 1 h; system: HEK293T cell lysate
Summary of the method: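 HEK293T lysate at 2 mg/mL was treated with vehicle or electrophile (500 µM) for 1 h at ambient temperature, then labelled with iodoacetamide alkyne (1 h), clicked to sCIP-TMT reagents, pooled, digested with trypsin overnight at 37 °C, enriched on streptavidin and eluted with acid. Peptides were analysed by Orbitrap Eclipse LC-MS/MS with FAIMS and quantified in FragPipe, using duplicate channels and three replicates, with cysteines quantified in only one replicate excluded. The log2 competition ratio for each cysteine is the mean control-channel reporter intensity divided by the mean compound-channel reporter intensity.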

UniProt P20700, sequence (P20700 whole entry, looked up): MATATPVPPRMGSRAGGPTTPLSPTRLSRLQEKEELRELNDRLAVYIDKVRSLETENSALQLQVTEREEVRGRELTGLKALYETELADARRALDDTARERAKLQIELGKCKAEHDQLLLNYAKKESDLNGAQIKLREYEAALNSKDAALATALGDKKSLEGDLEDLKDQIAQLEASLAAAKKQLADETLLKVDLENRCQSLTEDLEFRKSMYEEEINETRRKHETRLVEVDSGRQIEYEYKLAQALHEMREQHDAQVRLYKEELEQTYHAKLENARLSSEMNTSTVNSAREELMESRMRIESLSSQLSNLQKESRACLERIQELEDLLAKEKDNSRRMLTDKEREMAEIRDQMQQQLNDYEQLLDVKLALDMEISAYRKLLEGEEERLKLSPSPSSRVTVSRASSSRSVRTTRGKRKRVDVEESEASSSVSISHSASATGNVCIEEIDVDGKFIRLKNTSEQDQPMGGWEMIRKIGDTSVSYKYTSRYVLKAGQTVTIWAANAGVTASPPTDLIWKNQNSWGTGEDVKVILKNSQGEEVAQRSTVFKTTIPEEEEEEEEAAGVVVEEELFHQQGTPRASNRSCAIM
UniProt P19174, sequence (P19174 whole entry, looked up): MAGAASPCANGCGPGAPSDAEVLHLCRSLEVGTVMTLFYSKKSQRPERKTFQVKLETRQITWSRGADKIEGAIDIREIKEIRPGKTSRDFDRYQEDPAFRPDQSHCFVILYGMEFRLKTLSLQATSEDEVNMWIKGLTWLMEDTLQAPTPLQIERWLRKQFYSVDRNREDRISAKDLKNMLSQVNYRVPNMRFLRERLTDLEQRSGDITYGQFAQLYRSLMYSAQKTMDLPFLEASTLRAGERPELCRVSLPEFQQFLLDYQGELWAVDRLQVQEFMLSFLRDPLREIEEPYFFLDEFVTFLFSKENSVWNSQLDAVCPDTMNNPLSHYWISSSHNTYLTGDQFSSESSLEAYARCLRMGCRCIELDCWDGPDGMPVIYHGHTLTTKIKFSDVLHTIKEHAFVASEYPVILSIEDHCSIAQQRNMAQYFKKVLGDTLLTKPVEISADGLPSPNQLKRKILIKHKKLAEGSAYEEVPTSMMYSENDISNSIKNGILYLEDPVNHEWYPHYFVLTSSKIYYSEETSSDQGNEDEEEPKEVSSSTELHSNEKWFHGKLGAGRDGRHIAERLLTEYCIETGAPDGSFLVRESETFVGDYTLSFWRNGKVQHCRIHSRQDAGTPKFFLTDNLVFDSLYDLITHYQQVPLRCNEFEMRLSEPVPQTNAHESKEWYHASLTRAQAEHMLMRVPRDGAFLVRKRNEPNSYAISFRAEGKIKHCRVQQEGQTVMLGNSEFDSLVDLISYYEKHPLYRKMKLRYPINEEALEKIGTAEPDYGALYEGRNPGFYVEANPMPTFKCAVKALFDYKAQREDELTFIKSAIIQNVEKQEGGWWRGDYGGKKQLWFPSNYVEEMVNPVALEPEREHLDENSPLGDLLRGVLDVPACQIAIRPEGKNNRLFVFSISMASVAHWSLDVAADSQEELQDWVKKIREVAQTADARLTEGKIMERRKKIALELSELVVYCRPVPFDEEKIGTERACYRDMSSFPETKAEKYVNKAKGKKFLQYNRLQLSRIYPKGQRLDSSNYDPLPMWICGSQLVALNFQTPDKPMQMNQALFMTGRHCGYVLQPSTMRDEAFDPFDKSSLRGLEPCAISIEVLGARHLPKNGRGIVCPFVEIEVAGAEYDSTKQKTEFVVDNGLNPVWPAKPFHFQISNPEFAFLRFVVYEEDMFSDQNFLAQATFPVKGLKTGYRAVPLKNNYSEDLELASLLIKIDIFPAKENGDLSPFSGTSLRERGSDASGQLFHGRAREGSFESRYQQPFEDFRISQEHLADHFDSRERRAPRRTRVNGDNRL
UniProt P46459, sequence (P46459 whole entry, looked up): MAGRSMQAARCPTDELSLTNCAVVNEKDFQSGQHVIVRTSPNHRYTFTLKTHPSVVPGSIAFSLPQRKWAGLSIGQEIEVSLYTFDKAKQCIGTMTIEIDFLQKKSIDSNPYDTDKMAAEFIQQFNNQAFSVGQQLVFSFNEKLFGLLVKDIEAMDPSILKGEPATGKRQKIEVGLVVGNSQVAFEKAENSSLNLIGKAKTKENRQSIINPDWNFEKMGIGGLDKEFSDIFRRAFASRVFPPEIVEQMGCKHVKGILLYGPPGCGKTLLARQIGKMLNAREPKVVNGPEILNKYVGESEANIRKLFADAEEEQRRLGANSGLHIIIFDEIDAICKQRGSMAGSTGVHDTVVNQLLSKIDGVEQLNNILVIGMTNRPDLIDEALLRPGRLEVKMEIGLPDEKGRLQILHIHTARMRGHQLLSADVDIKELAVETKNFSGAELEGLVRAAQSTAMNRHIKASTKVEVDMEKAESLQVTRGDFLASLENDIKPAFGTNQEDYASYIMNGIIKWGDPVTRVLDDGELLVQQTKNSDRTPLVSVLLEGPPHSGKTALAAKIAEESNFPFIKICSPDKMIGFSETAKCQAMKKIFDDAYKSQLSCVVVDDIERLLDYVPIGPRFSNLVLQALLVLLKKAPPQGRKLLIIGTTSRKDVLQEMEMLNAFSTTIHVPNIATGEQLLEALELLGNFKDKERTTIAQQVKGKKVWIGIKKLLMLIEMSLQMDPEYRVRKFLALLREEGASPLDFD
UniProt P48735, sequence (P48735 whole entry, looked up): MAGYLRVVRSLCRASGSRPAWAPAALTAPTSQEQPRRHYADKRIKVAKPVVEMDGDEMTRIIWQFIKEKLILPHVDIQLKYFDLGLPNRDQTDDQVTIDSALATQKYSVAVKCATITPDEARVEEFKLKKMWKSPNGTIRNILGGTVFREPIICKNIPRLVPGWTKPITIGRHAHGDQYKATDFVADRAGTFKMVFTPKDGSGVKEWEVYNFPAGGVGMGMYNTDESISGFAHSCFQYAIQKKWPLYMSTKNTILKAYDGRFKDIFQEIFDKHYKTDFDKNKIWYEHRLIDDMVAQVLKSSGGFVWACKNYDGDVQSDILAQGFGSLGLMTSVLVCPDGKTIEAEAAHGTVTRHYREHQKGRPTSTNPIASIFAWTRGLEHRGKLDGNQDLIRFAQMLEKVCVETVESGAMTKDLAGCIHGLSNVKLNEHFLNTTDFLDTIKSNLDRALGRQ
UniProt P50990, sequence (P50990 whole entry, looked up): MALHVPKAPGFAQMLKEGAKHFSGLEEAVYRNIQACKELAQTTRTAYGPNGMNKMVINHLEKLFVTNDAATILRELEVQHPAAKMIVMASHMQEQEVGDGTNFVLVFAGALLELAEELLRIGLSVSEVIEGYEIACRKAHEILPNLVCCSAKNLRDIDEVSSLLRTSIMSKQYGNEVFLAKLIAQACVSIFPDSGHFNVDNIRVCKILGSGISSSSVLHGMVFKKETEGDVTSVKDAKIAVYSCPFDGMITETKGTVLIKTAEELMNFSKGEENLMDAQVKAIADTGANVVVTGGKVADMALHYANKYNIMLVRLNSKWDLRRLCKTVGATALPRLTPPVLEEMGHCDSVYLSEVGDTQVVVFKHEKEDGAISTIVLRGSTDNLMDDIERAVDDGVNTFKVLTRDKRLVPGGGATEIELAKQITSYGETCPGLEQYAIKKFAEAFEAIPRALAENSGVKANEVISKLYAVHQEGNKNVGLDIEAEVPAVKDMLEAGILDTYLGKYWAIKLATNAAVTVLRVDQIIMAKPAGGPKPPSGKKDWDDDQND
UniProt P27695, sequence (P27695 whole entry, looked up): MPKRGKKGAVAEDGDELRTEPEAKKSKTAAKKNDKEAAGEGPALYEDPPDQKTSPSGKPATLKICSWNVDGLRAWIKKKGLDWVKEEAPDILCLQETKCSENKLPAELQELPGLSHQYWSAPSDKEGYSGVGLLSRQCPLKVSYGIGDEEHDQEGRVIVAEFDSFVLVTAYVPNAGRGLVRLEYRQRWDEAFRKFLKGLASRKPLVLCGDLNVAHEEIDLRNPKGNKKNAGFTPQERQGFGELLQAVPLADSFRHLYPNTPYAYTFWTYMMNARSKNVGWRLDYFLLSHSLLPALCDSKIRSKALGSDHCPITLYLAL
UniProt O95197, sequence (O95197 whole entry): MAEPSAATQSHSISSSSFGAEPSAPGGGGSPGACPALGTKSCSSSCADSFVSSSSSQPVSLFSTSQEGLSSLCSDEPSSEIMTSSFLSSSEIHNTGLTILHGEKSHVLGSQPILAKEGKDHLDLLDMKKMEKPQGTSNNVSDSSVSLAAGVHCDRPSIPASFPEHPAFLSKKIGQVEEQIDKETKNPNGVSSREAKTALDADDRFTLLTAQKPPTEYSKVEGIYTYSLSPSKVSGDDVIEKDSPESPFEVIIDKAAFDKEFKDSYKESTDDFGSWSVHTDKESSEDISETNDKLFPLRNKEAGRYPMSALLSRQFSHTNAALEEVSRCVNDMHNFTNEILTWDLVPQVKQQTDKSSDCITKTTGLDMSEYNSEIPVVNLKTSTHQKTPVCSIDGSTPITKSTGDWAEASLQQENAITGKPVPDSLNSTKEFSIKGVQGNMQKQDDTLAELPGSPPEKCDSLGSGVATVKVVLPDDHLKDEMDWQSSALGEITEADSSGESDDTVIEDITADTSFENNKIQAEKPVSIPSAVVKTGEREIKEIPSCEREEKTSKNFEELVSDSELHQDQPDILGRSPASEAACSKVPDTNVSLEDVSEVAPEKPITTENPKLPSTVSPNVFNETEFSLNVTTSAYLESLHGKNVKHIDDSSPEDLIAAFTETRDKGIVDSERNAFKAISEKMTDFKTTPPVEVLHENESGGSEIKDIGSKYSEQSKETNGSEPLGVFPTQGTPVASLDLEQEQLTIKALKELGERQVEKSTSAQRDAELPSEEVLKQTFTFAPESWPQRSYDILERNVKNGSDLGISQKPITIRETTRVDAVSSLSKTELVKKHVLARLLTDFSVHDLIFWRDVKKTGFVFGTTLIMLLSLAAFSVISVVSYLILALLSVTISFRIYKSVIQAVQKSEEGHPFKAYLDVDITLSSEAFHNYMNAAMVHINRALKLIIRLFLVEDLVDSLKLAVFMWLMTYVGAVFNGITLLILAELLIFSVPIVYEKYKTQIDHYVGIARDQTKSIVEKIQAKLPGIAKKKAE

| Target | log2 ratio of iodoacetamide-alkyne labeling |
| --- | --- |
| PCYT1A C73 (UniProt P49585) | 0.921 |
| RPS17 C35 (UniProt P08708) | -0.00485 |
| SHMT1 C96 (UniProt P34896) | 0.0443 |
| PPP2R1A C154 (UniProt P30153) | 0.637 |
| MSH6 C1337 (UniProt P52701) | 0.14 |
| SP1 C604 (UniProt P08047) | -0.0454 |
| MDH2 C128 (UniProt P40926) | -0.335 |
| FECH C395 (UniProt P22830) | 0.372 |
| GMPS C631 (UniProt P49915) | 0.369 |
| LMNB1 C198 (UniProt P20700) | 0.109 |
| UniProt O96017_C385 | 0.227 |
| RPL27A C144 (UniProt P46776) | 0.155 |
| PYGB C326 (UniProt P11216) | 0.332 |
| AARS C723 (UniProt P49588) | 0.264 |
| FLNA C2107 (UniProt P21333) | 0.12 |
| IDH2 C154 (UniProt P48735) | 0.393 |
| PHKA1 C1082 (UniProt P46020) | 0.236 |
| ASS1 C132 (UniProt P00966) | 0.124 |
| PPP2R1A C294 (UniProt P30153) | 0.323 |
| APEX1 C93 (UniProt P27695) | 0.0645 |
| VDAC2 C8 (UniProt P45880) | 0.376 |
| UniProt P42677_C77 | 1.73 (active) |
| PCNA C62 (UniProt P12004) | 0.0598 |

| Target | log2 ratio of iodoacetamide-alkyne labeling |
| --- | --- |
| FLNA C1018 (UniProt P21333) | 0.0782 |
| ACAA2 C116 (UniProt P42765) | 1.22 (active) |
| MKI67 C2206 (UniProt P46013) | 0.603 |
| SCP2 C94 (UniProt P22307) | 0.136 |
| EIF2S3 C105 (UniProt P41091) | 0.341 |
| PPP2R1A C377 (UniProt P30153) | 0.919 |
| PLCG1 C976 (UniProt P19174) | 1.9 (active) |
| EEF2 C557 (UniProt P13639) | -0.298 |
| FASN C1118 (UniProt P49327) | 0.203 |
| BCR C395 (UniProt P11274) | 1.17 (active) |
| RANBP2 C1335 (UniProt P49792) | 0.226 |
| LATS1 C885 (UniProt O95835) | 0.423 |
| MTOR C300 (UniProt P42345) | 0.376 |
| GMPS C137 (UniProt P49915) | 0.217 |
| ALDOA C202 (UniProt P04075) | -0.0261 |
| RTN3 C34 (UniProt O95197) | 1.43 (active) |
| HSPA4 C417 (UniProt P34932) | 0.208 |
| DNAJA1 C149 (UniProt P31689) | 0.14 |
| EEF2 C567 (UniProt P13639) | 0.0358 |
| PARP1 C429 (UniProt P09874) | 0.192 |
| UniProt P28482_C254 | -0.0158 |
| PRKCSH C500 (UniProt P14314) | 0.513 |
| UniProt P49840_C398 | 0.241 |

| Target | log2 ratio of iodoacetamide-alkyne labeling |
| --- | --- |
| IARS C433 (UniProt P41252) | -0.0103 |
| NSF C11 (UniProt P46459) | 0.206 |
| LRPPRC C208 (UniProt P42704) | 0.123 |
| POLD1 C837 (UniProt P28340) | 1.16 (active) |
| SRI C194 (UniProt P30626) | -0.125 |
| FXR2 C270 (UniProt P51116) | 0.306 |
| LTA4H C8 (UniProt P09960) | 0.273 |
| PAICS C81 (UniProt P22234) | 0.248 |
| GALK1 C351 (UniProt P51570) | 0.243 |
| SLC7A1 C628 (UniProt P30825) | 0.105 |
| IDH3A C359 (UniProt P50213) | 1.05 (active) |
| MAP1B C1228 (UniProt P46821) | 0.169 |
| MTHFD1 C143 (UniProt P11586) | -0.0254 |
| UniProt O96017_C539 | 0.494 |
| IMPDH2 C95 (UniProt P12268) | -0.293 |
| HNRNPM C694 (UniProt P52272) | 0.0717 |
| MSH2 C333 (UniProt P43246) | 1.16 (active) |
| RNH1 C85 (UniProt P13489) | 0.0022 |
| HSPA4L C421 (UniProt O95757) | -0.0563 |
| MBD3 C266 (UniProt O95983) | 0.0164 |
| DSP C3 (UniProt P15924) | 1.14 (active) |
| STIP1 C339 (UniProt P31948) | 0.0728 |
| MPI C289 (UniProt P34949) | -0.0268 |

| Target | log2 ratio of iodoacetamide-alkyne labeling |
| --- | --- |
| MPG C56 (UniProt P29372) | 1.66 (active) |
| ACADSB C175 (UniProt P45954) | 0.109 |
| FLNA C1453 (UniProt P21333) | 0.357 |
| ENO1 C357 (UniProt P06733) | -0.0848 |
| PLS3 C33 (UniProt P13797) | 1.04 (active) |
| UniProt P35568_C494 | 0.123 |
| HNRNPM C653 (UniProt P52272) | 0.0149 |
| PFKL C170 (UniProt P17858) | 0.343 |
| HNRNPH1 C267 (UniProt P31943) | 0.211 |
| CCT3 C475 (UniProt P49368) | 0.185 |
| UniProt P0CG30_C105 | -0.204 |
| FASN C1548 (UniProt P49327) | -0.00359 |
| RANBP2 C1296 (UniProt P49792) | 0.543 |
| CCT5 C377 (UniProt P48643) | 0.18 |
| NF1 C383 (UniProt P21359) | 0.376 |
| UniProt P49753_C401 | 0.0763 |
| PTPN2 C330 (UniProt P17706) | 0.608 |
| CAST C413 (UniProt P20810) | 0.756 |
| IMPDH2 C140 (UniProt P12268) | 1.11 (active) |
| RPS5 C66 (UniProt P46782) | 2.5 (active) |
| JUP C90 (UniProt P14923) | 0.305 |
| MCM5 C219 (UniProt P33992) | 1.34 (active) |
| MSN C284 (UniProt P26038) | -0.16 |

| Target | log2 ratio of iodoacetamide-alkyne labeling |
| --- | --- |
| LMNA C570 (UniProt P02545) | 0.553 |
| RNH1 C75 (UniProt P13489) | 0.145 |
| PGLS C32 (UniProt O95336) | 0.724 |
| PRKAR2A C128 (UniProt P13861) | 0.00919 |
| HCFC1 C1895 (UniProt P51610) | 1.09 (active) |
| HNRNPA1 C175 (UniProt P09651) | -0.128 |
| FASN C1992 (UniProt P49327) | 0.0894 |
| RPL10 C195 (UniProt P27635) | 0.694 |
| CCT8 C244 (UniProt P50990) | 0.242 |
| ACAA1 C177 (UniProt P09110) | 0.162 |
| MBD3 C172 (UniProt O95983) | 0.114 |
| HSP90AB1 C521 (UniProt P08238) | 0.298 |
| CARS C27 (UniProt P49589) | 0.454 |
| CAPZB C206 (UniProt P47756) | 0.316 |
| ADSL C27 (UniProt P30566) | 0.0306 |
| SEPHS1 C31 (UniProt P49903) | 0.175 |
| RPS3 C97 (UniProt P23396) | 2.45 (active) |
| PABPC1 C128 (UniProt P11940) | -0.0389 |
| DNMT1 C1226 (UniProt P26358) | -0.0963 |
